Drawing on PubChem BioAssay (NCI), this text covers growth for nine molecules.

What all share (experiment): NCI-60 one-dose screen, 48 h (100 = growth as untreated, 0 = no growth, -100 = all killed)
In test [1] the test system is HCT-15 colon. The settings on record: 10 µM unless noted.
The test system of test [2] is HT29 colon. The settings on record: 10 µM unless noted.
The test system of test [3] is SNB-75 CNS. The settings on record: 10 µM unless noted.
The subject of test [4] is SNB-19 CNS. The settings on record: 10 µM unless noted.
The test system of test [5] is U251 CNS. The settings on record: 10 µM unless noted.
In test [6] the test system is PC-3 prostate. The settings on record: 10 µM unless noted.
Test [7] has as its system SK-MEL-5 melanoma. The settings on record: 10 µM unless noted.
Test [8] relates to UACC-62 melanoma. The settings on record: 10 µM unless noted.
Test [9] concerns LOX IMVI melanoma. The settings on record: 10 µM unless noted.
Test [10] relates to SK-MEL-28 melanoma. The settings on record: 10 µM unless noted.
Test [11] deals with SK-MEL-2 melanoma. The settings on record: 10 µM unless noted.
Test [12] deals with EKVX NSCLC. The settings on record: 10 µM.
Test [13] has as its system SN12C renal. The settings on record: 10 µM unless noted.
For test [14], the system named is UO-31 renal. The settings on record: 10 µM unless noted.
The subject of test [15] is TK-10 renal. The settings on record: 10 µM unless noted.
Test [16] concerns A498 renal. The settings on record: 10 µM unless noted.
Test [17] deals with CCRF-CEM leukemia. The settings on record: 10 µM.
In test [18] the test system is MOLT-4 leukemia. The settings on record: 10 µM unless noted.
For test [19], the system named is ACHN renal. The settings on record: 10 µM unless noted.
Test [20] deals with CAKI-1 renal. The settings on record: 10 µM unless noted.

About 83,000 compounds went through this panel and 20% of them were active in at least one assay; those are over-represented in the sample as a whole.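 In brief: 96-well plates, 48 h treatment, single concentration, percent growth endpoint.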 A number with no mark means an inactive call. Active and inactive are the calls of the source. Rule for the calls: active = growth percent below 10; inactive = the rest.

`COc1ccc(/C=C(/C(=O)N2CCCCC2)c2cc(OC)c(OC)c(OC)c2)cc1`: the growth in test [1] is 26.8%; in test [2] it was 5.67% (active); in test [3], -15.6% (active); in test [4], 32%; in test [5], 26%; in [6] it was 12.4%. The growth is 26.8% in [7]; 36.5% in [8]; 36.5% in test [9]; 54.1% in test [10]; 28.5% in [11]; 42.5% in test [12]. For the same molecule, the growth in [13] was 39.2%; in [14] it was 48.2%; in [15], 77.3%; in test [16], -2.33% (active); in test [17] it was 14.1%; in [18], 30.9%.
As for `COc1ccc(C2C3(C#N)C(N)=NC(=C(C#N)C#N)C23C#N)cc1OC` (stereo not given), the growth in [1] was 114%; in test [2] it was 116%; in test [3], 107%; in [4] it was 106%; in test [5], 103%; in [6] it was 111%. For the same molecule, the growth in test [7] was 105%; in test [8], 99.8%; in test [9] it was 98.7%; in test [10], 115%; in [11], 104%; in test [12], 94.6%. In addition, the growth in test [13] is 109%; in [14], 91%; in test [15], 114%; in [16] it was 101%; in test [17], 92.3%; in [18], 102%.
For `CN1C(=O)C(=Cc2coc3ccc(Br)cc3c2=O)C(=O)N(C)C1=O`, the growth was 105% in test [1]; 108% in [2]; 105% in test [3]; 105% in test [4]; 104% in test [5]; 89.3% in test [6]. Further, the growth in test [7] was 93.8%; in test [8], 83.4%; in test [9], 101%; in test [10], 103%; in test [11], 111%; in test [12], 109%. For the same molecule, the growth was 90.3% in test [13]; 77.3% in test [14]; 96.8% in [19]; 101% in test [20]; 116% in test [17]; 126% in test [18].
Regarding `O=S(=O)(O)CCI`, the growth was 108% in test [1]; 116% in [2]; 98% in test [3]; 102% in [4]; 110% in test [5]; 95.7% in test [6]. Further, the growth is 91.2% in test [7]; 101% in [8]; 97.8% in test [9]; 113% in [10]; 102% in test [11]; 119% in test [12]. Moreover, the growth was 105% in [13]; 95.4% in test [14]; 112% in test [19]; 107% in test [20]; 90.7% in test [16]; 106% in test [17]. Also, the growth in test [18] is 120%.
On to `CC1(C)Oc2cc3oc(=O)ccc3cc2C[C@@H]1OCCOS(=O)(=O)c1ccc(C#N)cc1`, for which the growth was 92.7% in [1]; 97.2% in [2]; 93.4% in [3]; 96.5% in test [4]; 101% in [5]; 87.3% in test [6]. Further, the growth is 93.6% in [7]; 87.1% in [8]; 97.6% in test [9]; 101% in test [10]; 102% in [11]; 107% in test [12]. Also, the growth in test [13] is 91.5%; in test [14] it was 83.5%; in test [15] it was 101%; in [20], 86.3%; in [16] it was 79.6%; in test [17] it was 98.6%. The growth in test [18] is 92%.
Regarding `CC(=O)CCS(=O)c1ccccc1` (stereo not given), the growth was 110% in [1]; 97.8% in test [2]; 96% in [3]; 98.2% in test [4]; 97.2% in [5]; 94.6% in [6]. The growth in test [7] is 102%; in test [8] it was 99.6%; in test [9] it was 97.1%; in test [10], 109%; in test [11] it was 97.1%; in test [12] it was 106%. Besides, the growth in test [13] is 98.6%; in test [14], 85.8%; in test [15] it was 89%; in test [19] it was 112%; in [17], 101%; in [18], 98.3%.
As to `CC(=N\N=C(N)N)/C(=N/N=C(N)N)c1ccccc1`, the growth in test [1] was 103%; in test [2] it was 42.7%; in test [3], 88.4%; in test [4], 68%; in test [5], 80.7%; in test [6], 75.2%. Moreover, the growth in test [7] is 102%; in test [8] it was 103%; in test [9] it was 95.6%; in test [10], 110%; in test [11], 84.6%; in test [12], 68.6%. Besides, the growth in test [13] was 107%; in [14], 82.9%; in test [15], 91.1%; in [19] it was 106%; in [17], 32.2%; in test [18], 48.9%.
For the molecule `CCOc1ccc(/C=N/NC(=O)c2cccc3ccccc23)cc1OCC`, the growth in test [1] is 97.2%; in [2], 103%; in [3] it was 106%; in [4], 110%; in [5], 100%; in test [6], 90.1%. Besides, the growth in [7] is 92.1%; in [8], 93.4%; in [9] it was 92.7%; in test [10] it was 103%; in test [11], 106%; in [12], 99.1%. For the same molecule, the growth in test [13] was 96.1%; in test [14], 81.6%; in test [19] it was 102%; in [20] it was 99.3%; in test [16], 78.1%; in [17], 84.1%. For the same molecule, the growth in test [18] is 88.3%.
Turning to `C[C@@H](c1ccc2c(c1)[nH]c1ccc(Cl)cc12)c1nc2ccc(Cl)cc2[nH]1`, the growth in test [1] was 90.1%; in test [2], 97.2%; in test [3], 74.2%; in test [4], 91.7%; in test [5], 92.1%; in test [6], 84.4%. Moreover, the growth in test [7] was 95%; in [8], 76.6%; in test [9], 85.4%; in test [10], 99.8%; in test [11], 106%; in [12] it was 75.5%. Moreover, the growth in test [13] is 80.6%; in test [14], 58%; in test [15], 85.6%; in test [16], 99.7%; in [17], 16.6%; in test [18], 49.4%.
